From PubChem BioAssay (NCATS)
Values joined by “and” are separate entries in the source; they are usually repeats but may differ in a detail not shown here. Equal entries are not always repeated. Records with an inconclusive call do not appear. Active and inactive are the calls of the source. Unless noted, calls come from the whole dose curve; as a rule, active = well fitted curve in the direction sought with a large enough effect; inconclusive = small, poorly fitted or top-dose-only effect, or another doubt; inactive = no such curve, though single readings can be large; an effect the other way counts as inactive or inconclusive.

What was measured:
[1] = target: Glutathione peroxidase 1 (Homo sapiens) (UniProt P07203); assay: Primary qHTS Assay for Inhibitors of Recombinant Selenoprotein Glutathione Peroxidase 1 (GPX1) (AID 1845191); note: nearly all actives have a fitted effect of over 65% in size; note: potency is the fitted concentration of half-maximal effect; for activity, negative = inhibition: % is set by controls: 0 for no effect and ±100 for the full control effect
Glutathione peroxidase 1 (Homo sapiens), sequence (P07203 whole entry, looked up): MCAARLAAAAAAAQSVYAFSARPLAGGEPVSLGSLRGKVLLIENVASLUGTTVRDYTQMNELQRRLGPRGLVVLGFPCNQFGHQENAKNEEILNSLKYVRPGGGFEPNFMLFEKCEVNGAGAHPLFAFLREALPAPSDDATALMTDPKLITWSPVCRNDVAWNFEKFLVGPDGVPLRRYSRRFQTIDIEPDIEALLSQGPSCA
Summary of the method: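 10 nM GPX1 + cpd, 30 min RT; start w/ 1 mM GSH, 0.5 mM cumene hydroperoxide, 0.5 mM NADPH, 100 nM GR, 0.01% BSA; buffer 50 mM Tris-HCl pH 7.5, 2 mM EDTA, 150 mM NaCl; Fl 340/450, 0 & 15 min.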

[2] = target: Phospholipid hydroperoxide glutathione peroxidase GPX4 (Homo sapiens) (UniProt P36969); assay: Primary qHTS Assay for Inhibitors of Recombinant Selenoprotein Glutathione Peroxidase 4 (GPX4) (AID 1845192); note: nearly all actives have a fitted effect of over 65% in size; note: potency is the fitted concentration of half-maximal effect; for activity change, negative = inhibition: series mostly up to about 50 µM; % is set by controls: 0 for no effect and ±100 for the full control effect
Phospholipid hydroperoxide glutathione peroxidase GPX4 (Homo sapiens), sequence (P36969 whole entry, looked up): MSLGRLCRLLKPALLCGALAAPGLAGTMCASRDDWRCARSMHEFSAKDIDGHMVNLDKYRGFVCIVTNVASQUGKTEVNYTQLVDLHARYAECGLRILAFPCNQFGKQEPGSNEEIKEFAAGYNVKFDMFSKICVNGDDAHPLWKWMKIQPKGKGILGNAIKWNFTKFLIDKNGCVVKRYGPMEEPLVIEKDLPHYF
Summary of the method: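 NADPH consumption, followed by fluorescence at 340/450 nm between 0 and 15 min, reports GPX4 activity via coupled glutathione reductase (100 nM). Enzyme 200 nM was pre-exposed to compound 30 min; 0.5 mM cumene hydroperoxide and 1 mM GSH served as substrates.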

[3] = target: Nicotinamide N-methyltransferase (Homo sapiens) (UniProt P40261); assay: Confirmatory Screen for Target Class Profiling of Small Molecule Inhibitors of Methyltransferases (AID 1745852); settings: MTase-Glo luminescence, SAH detection, recombinant enzyme; measured here: NNMT max response; stronger effect = lower value
Nicotinamide N-methyltransferase (Homo sapiens), sequence (P40261 whole entry, looked up): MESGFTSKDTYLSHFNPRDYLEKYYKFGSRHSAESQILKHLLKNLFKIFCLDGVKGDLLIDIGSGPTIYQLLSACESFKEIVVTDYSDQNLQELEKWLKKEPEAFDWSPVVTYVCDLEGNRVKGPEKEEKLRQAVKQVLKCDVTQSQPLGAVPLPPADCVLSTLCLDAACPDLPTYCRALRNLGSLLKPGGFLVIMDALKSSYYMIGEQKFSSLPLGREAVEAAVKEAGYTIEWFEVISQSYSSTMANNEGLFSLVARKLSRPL

[4] = target: Phenylethanolamine N-methyltransferase (Homo sapiens) (UniProt P11086); assay: as above; settings: MTase-Glo luminescence, SAH detection, recombinant enzyme; measured here: PNMT max response; stronger effect = lower value
Phenylethanolamine N-methyltransferase (Homo sapiens), sequence (P11086 whole entry, looked up): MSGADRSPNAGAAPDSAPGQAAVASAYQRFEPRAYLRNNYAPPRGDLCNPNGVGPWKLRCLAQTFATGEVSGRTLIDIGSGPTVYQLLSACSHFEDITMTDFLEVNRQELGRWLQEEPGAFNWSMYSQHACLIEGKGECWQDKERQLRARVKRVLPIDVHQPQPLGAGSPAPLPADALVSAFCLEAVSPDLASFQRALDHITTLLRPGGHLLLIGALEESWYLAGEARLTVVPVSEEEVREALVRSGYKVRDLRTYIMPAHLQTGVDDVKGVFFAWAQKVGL

[5] = target: Luciferin 4-monooxygenase (Photinus pyralis) (UniProt P08659); assay: Primary firefly luciferase (FLuc) qHTS assay for identification of artifact compounds. (AID 1845220); note: nearly all actives have a fitted effect of over 60% in size;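 for activity change, negative = inhibition: series mostly up to about 54 µM; plate controls were DMSO vehicle for no effect and no enzyme for full effect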
Summary of the method: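 Cell-free, 1536-well qHTS. Buffer pH 7.6 with 0.01% Tween-20 and 0.05% BSA; 10 uM D-luciferin, 10 uM ATP; 10 nM P. pyralis luciferase; luminescence after 5 min.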

[6] = Primary fluorescence-based thiol-reactive (MSTI) qHTS assay for identification of artifact compounds. (AID 1845221);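 note: series mostly up to about 54 µM; thiol-reactive compounds lower the probe fluorescence signal; nearly all actives have a fitted effect of over 65% in size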
Summary of the method: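 qHTS titration of compound; 4 uM MSTI, PBS pH 7.4, 2% DMSO; 1 h RT, dark; fluorescence 525/598 nm; normalized to Acetyl-MSTI and MSTI; 4-parameter Hill fit.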

[7] = system: Nanoluciferase (engineered Oplophorus gracilirostris luciferase); assay: Primary Nanoluciferase (NLuc) qHTS assay for identification of artifact compounds. (AID 1845222);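 note: series mostly up to about 54 µM; 0% = DMSO and -100% = no enzyme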
Summary of the method: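 Compounds are pinned into diluted (1:55) conditioned medium of NLuc-expressing S16 cells and held 15 min at room temperature protected from light. Nano-Glo substrate follows, and luminescence is read 5 min later.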

[8] = Primary redox qHTS assay for identification of artifact compounds. (AID 1845223);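 note: 0% = DMSO and 100% = reference compound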
Summary of the method: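 Amplex Red (25 uM) and HRP (250 mU/mL) in HBSS, with compounds for 15 min, then 250 uM DTT for 30 min, room temperature, dark. Fluorescence 525/598 nm read; normalized to DMSO and 10 uM DA3003; Hill fit.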

[9] = Quantitative High-Throughput drug screen in 47 multiple myeloma cell lines against the NCATS MIPE library collection: Delta47_JCRB cell viability assay (AID 1918925; note: nearly all actives have a fitted effect of over 45% in size; note: potency is the fitted concentration of half-maximal effect)
Summary of the method: (§1)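 qHTS of the MIPE 4.0 collection: 500 myeloma cells/well, 48 h drug exposure at 37C in 5% CO2, then CellTiter-Glo for 5 min at room temperature before luminescence reading.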

[10] = Quantitative High-Throughput drug screen in 47 multiple myeloma cell lines against the NCATS MIPE library collection: EJM_DSMZ cell viability assay (AID 1918926; note: nearly all actives have a fitted effect of over 30% in size; note: potency is the fitted concentration of half-maximal effect)
Summary of the method: as §1

[11] = Quantitative High-Throughput drug screen in 47 multiple myeloma cell lines against the NCATS MIPE library collection: ARP1_JJKsccF8 cell viability assay (AID 1918928; note: nearly all actives have a fitted effect of over 40% in size; note: potency is the fitted concentration of half-maximal effect;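 for viability: 100% = DMSO only wells and 0% = medium only wells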)
Summary of the method: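 Here, 48 h treatment with MIPE 4.0 agents at 37 °C preceded an ATP luminescence read. Plating density was 500 cells per well.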

[12] = NCATS anti-infectives library activity on HEK293 viability as a counter-qHTS vs the C. elegans viability qHTS (AID 1745854); note: potency is the fitted concentration of half-maximal effect; for activity change, negative = cytotoxicity: % is set by controls: 0 for no effect and ±100 for the full control effect
Summary of the method: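 HEK293 cells, 1500 per well, exposed 24 hr at 37C in 5% CO2 to compounds in a 1:5 titration, up to 41.7 uM final. Viability read as CellTiter-Glo luminescence after 10 min at room temperature.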

[13] = Quantitative High-Throughput drug screen in 47 multiple myeloma cell lines against the NCATS MIPE library collection: FR4_PLB cell viability assay (AID 1918924; note: nearly all actives have a fitted effect of over 35% in size; note: potency is the fitted concentration of half-maximal effect)
Summary of the method: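 Primary qHTS used for cherry-picking: cells at 500/well, library compounds for 48 h (37C, 5% CO2), luminescent ATP assay.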

[14] = Quantitative High-Throughput drug screen in 47 multiple myeloma cell lines against the NCATS MIPE library collection: AMO1_DSMZ cell viability assay (AID 1918927; note: nearly all actives have a fitted effect of over 30% in size; note: potency is the fitted concentration of half-maximal effect)
Summary of the method: as §1

[15] = Viability counterscreen for antagonist of constitutive androstane receptor (CAR) against the NCATS DSHEA and TCM libraries (AID 1794837);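 note: compound exposure lasted 24 h before viability reading; 0% is about no effect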
Summary of the method: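 Viability was measured by CellTiter-Fluor fluorescence (405/540 nm, 1 hr) in HepG2-CYP2B6-hCAR cells. Cells were co-treated 24 hr with 48 uM CITCO (final), antagonist mode, and test substances.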

[16] = Viability counterscreen for agonist of constitutive androstane receptor (CAR) against the NCATS DSHEA and TCM libraries (AID 1794838); note: 0% is about no effect
Summary of the method: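 Cell viability, from CellTiter-Fluor fluorescence (405/540 nm), was scored after a 24 h, 37C exposure of HepG2 cells carrying CYP2B6 reporter and hCAR to test substances in presence of 0.75 uM PK11195.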

[17] = target: Nuclear receptor subfamily 1 group I member 3 (Homo sapiens) (UniProt Q14994); assay: Primary qHTS for agonist of constitutive androstane receptor (CAR) against the NCATS DSHEA and TCM libraries (AID 1794839);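 note: HepG2 cells expressing human CAR with a CYP2B6 reporter plus PK11195 antagonist; luciferase reporter luminescence read with ONE-Glo; 0% is about no effect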
Nuclear receptor subfamily 1 group I member 3 (Homo sapiens), sequence (Q14994 whole entry, looked up): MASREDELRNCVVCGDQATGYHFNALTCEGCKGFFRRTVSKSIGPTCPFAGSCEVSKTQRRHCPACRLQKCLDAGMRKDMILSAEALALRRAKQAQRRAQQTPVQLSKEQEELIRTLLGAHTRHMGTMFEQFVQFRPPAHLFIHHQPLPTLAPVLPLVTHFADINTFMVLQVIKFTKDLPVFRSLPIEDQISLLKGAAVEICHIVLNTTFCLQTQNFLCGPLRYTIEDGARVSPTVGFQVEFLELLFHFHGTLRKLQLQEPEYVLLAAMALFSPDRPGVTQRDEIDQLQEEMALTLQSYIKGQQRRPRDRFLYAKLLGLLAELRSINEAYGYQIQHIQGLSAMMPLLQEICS
Summary of the method: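 Agonist mode in presence of hCAR antagonist PK11195 (0.75 µM final): test substances, 24 h, 37 °C, on HepG2-CYP2B6-hCAR cells. Same-well readouts: fluorescence viability, then ONE-Glo luminescence; CITCO as reference agonist.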

[18] = HepG2 viability counterscreen (readout 2: ATP content) against the NCATS DSHEA and TCM libraries (AID 1794840);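 note: HepG2 cells exposed to substances for about 24 h; 0% is about no effect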
Summary of the method: (§2)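 Readout 1: cellular protease activity, GF-AFC substrate (25 uM final, 30 min, fluorescence 380/510 nm). Readout 2: ATP content by CellTiter-Glo luminescence after 30 min at RT. Both follow ~24 h exposure of HepG2 cells (1,000/well) to substances.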

[19] = HepG2 viability counterscreen (readout 1: protease activity) against the NCATS DSHEA and TCM libraries (AID 1794841);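 note: cells exposed to compounds for about 24 h before the protease read; 0% is about no effect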
Summary of the method: as §2

[20] = NCATS anti-infectives library activity on the primary C. elegans qHTS viability assay (AID 1745855; calls by dose curve)
Summary of the method: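 Viability is taken from GFP fluorescence of PE254-GFP-FLuc C. elegans imaged by laser cytometry over 7 days. Ten L1 worms per well grow at 21 °C on TOP10 E. coli capsules with titrated compound; levamisole marks toxicity.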

O=C(NC1CC1)c1cccc(-c2ccc3c(NC(=O)C4CC4)n[nH]c3c2)c1
inactive: Potency [1] | Potency [2]

Cc1cnc(Nc2ccc(CN3CCOCC3)cc2)nc1Nc1cccc(S(=O)(=O)NC(C)(C)C)c1
active: Potency [9] 1.87 µM | Potency [10] 5.9 µM | Potency [11] 3.32 µM
-43.5%: activity [3]
inactive: Potency [1] | Potency [2] | Potency [5] | Potency [6] | outcome [7] | Potency [8]
-4.34%: activity [4]

C[C@H](NC(=O)Cc1cc(F)cc(F)c1)C(=O)N[C@H](C(=O)OC(C)(C)C)c1ccccc1
inactive: Potency [12] | Potency [1] | Potency [2] | Potency [13] | Potency [9] | Potency [10] | Potency [14] | Potency [11]

O=c1[nH]c(=O)n([C@H]2C[C@@H](O)[C@@H](CO)O2)cc1C=CBr
inactive: Potency [12] | Potency [9] | Potency [10] | Potency [14]

CS(=O)(=O)N1CCc2c(-c3cnc(N)nc3)nc(N3CCOCC3)nc21
active: Potency [13] 0.59 µM | Potency [9] 0.148 µM | Potency [10] 2.09 µM
inactive: Potency [1] | Potency [2] | Potency [5] | Potency [6] | outcome [7] | Potency [8]

COc1ccc(C(C)=O)c(O)c1
inactive: outcome [15] | outcome [16] | outcome [17] | outcome [18] | outcome [19] | Potency [13] | Potency [9] | Potency [10] | Potency [14] | Potency [11]

C[C@@]12C[C@@]3(O)O[C@@H](O1)[C@]1(COC(=O)c4ccccc4)[C@@H]3C[C@@]12O[C@@H]1O[C@H](CO)[C@@H](O)[C@H](O)[C@@H]1O
inactive: outcome [15] | outcome [16] | outcome [17] | outcome [18] | outcome [19] | Potency [13] | Potency [14]

N#Cc1c(C2CCNCC2)cc(-c2c(O)cccc2OCC2CC2)nc1N
active: Potency [13] 23.5 µM | Potency [9] 16.6 µM | Potency [10] 18.7 µM | Potency [14] 13.2 µM
-6.86%: activity [4]
-55.9%: activity [3]
inactive: Potency [1] | Potency [5] | Potency [6] | outcome [7] | Potency [8]

Cc1cnc(Nc2ccc(N3CCN(C)CC3)cc2)nc1Nc1cccc(S(=O)(=O)NC(C)(C)C)c1
active: Potency [13] 16.6 µM | Potency [9] 1.48 µM | Potency [10] 3.32 µM | Potency [14] 1.18 µM | Potency [11] 3.72 µM
inactive: Potency [1] | Potency [2]
0.463%: activity [4]
-15.4%: activity [3]

C=C(C)[C@@H]1CC[C@]2(C(=O)O)CC[C@]3(C)[C@H](CC[C@@H]4[C@@]5(C)CC[C@H](O)C(C)(C)[C@@H]5CC[C@]43C)[C@@H]12
inactive: Potency [12] | outcome [15] | outcome [17] | outcome [18] | outcome [19] | Potency [1] | Potency [2] | Potency [13] | Potency [11]

COc1cc2c(Nc3ccc(Cl)c(Cl)c3F)ncnc2cc1OCC1C[C@@H]2CN(C)C[C@H]2C1
active: Potency [13] 14.8 µM | Potency [9] 2.35 µM | Potency [10] 2.96 µM | Potency [14] 8.33 µM | Potency [11] 8.33 µM
-68.7%: activity [4]
-56.2%: activity [3]

c1cc(N[C@@H]2CCNC2)nc(-c2cnc3ccc(-c4cn[nH]c4)cn23)c1
-12.3%: activity [4]
-7.42%: activity [3]
active: Potency [2] 25.5 µM | Potency [13] 11.8 µM | Potency [9] 9.35 µM
inactive: Potency [1] | Potency [5] | outcome [7] | Potency [8]

Cn1cc(-c2cnn3c(N)c(Br)c([C@H]4CCCNC4)nc23)cn1
-78.4%: activity [4]
-6.14%: activity [3]
inactive: Potency [1] | Potency [2]
active: Potency [13] 0.132 µM | Potency [9] 0.743 µM | Potency [10] 0.372 µM | Potency [14] 1.48 µM

CCOC(=O)C=C[C@H](C[C@@H]1CCNC1=O)NC(=O)[C@@H](CC(=O)[C@@H](NC(=O)c1cc(C)on1)C(C)C)Cc1ccc(F)cc1
inactive: Potency [12] | Potency [1] | Potency [2] | Potency [13] | Potency [9] | Potency [10]

Cc1cc(O)c2c(c1)C(=O)c1cccc(O)c1C2=O
inactive: Potency [12] | Potency [20] | Potency [2] | Potency [13] | Potency [9] | Potency [10] | Potency [14]
active: Potency [1] 8.17 µM

c1ccc(CNc2nc(NCc3ccccc3)c3ccccc3n2)cc1
inactive: Potency [1] | Potency [2]
active: Potency [12] 22.4 µM | Potency [13] 23.5 µM | Potency [10] 18.7 µM

c1cc(CN2CCCNCCNCCCNCC2)ccc1CN1CCCNCCNCCCNCC1
inactive: Potency [12] | Potency [1] | Potency [2] | Potency [13] | Potency [10]

Nc1ccc(C(=O)Nc2cccc(-c3nc(N4CCOCC4)c4oc5ncccc5c4n3)c2)cn1
inactive: Potency [12] | Potency [1] | Potency [2] | Potency [5] | Potency [6] | outcome [7] | Potency [8]
active: Potency [9] 0.935 µM | Potency [10] 16.6 µM | Potency [14] 6.62 µM | Potency [11] 6.62 µM

Cc1ncc(-c2ccnc(Nc3ccc(S(C)(=O)=O)cc3)n2)n1C(C)C
inactive: Potency [1] | Potency [2] | Potency [5] | Potency [6] | outcome [7] | Potency [8]
active: Potency [13] 2.64 µM | Potency [9] 2.35 µM | Potency [10] 2.96 µM | Potency [14] 2.09 µM | Potency [11] 2.96 µM

Nc1ccn(C[C@@H](CO)OCP(=O)(O)O)c(=O)n1
inactive: activity change, negative = cytotoxicity [12] 2.29% [at 8.35 µM] | activity, negative = inhibition [1] -28.5% [at 0.4 µM] and -6.08% [at 9.52 µM] | activity change, negative = inhibition [2] 4.75% [at 0.409 µM] and -14.5% [at 9.73 µM] | Potency [9] | Potency [14] | Potency [11]
